hiPSC survival: enhancers of single-cell hiPSC survival, primary screen, ATPlite luminescence; 100% = ROCK inhibitor wells, 0% = DMSO; survival enhancement, % at 20 µM; 0.044% of 360,000 active; AID 602274, 2012; in the data active = survival enhancement above about 18%;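 note: cells exposed to compounds for 16 hours before the ATP read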
HIF-2a inh: HIF-2a reporter inhibitors, primary screen, luminescence, 786-0 RCC cells; 0.72% of 360,000 active; inhibition, % at 18.8 µM; AID 624352, 2012; 786-0 RCC cells HIF-2a reporter, luciferase luminescence, overnight;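 active = inhibition of the luminescence signal of 40% or more relative to plate controls, in a single-dose primary screen at 18.75 µM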
LGR2 antag: inhibitors of bursicon-induced LGR2 CRE-luciferase signal, primary screen, cell-based, HEK293, CRE-luciferase reporter, bursicon stimulation; Drosophila bursicon receptor LGR2 (rickets); bursicon-stimulated, 4 h; inhibition, % at 9.99 µM; 0.35% of 380,000 active; AID 720647, 2013;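 active = drop in luminescence signal, shown as inhibition above about 50% in the replicate tests, limit read from the data, passing the limit was not always enough; inconclusive = probably only some replicates passing the limit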;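 note: agonist challenge used bursicon conditioned medium at about half maximal strength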
TWEAK Fn14 block: inhibitors of TWEAK-Fn14 signaling, primary screen, luciferase reporter cells, uHTS; TWEAK-stimulated Fn14 reporter cells, luciferase luminescence, 8 h; inhibition, % at 10 µM; 2% of 360,000 active; in the data active = inhibition above about 50%
KKLEB tox: cytotoxicity in KKLEB CF airway cells, primary screen, cytotoxicity control for CF NF-kB inhibitor project, cell-based, uHTS, fluorescence assay plates; KKLEB CF airway cells viability, ATPlite luminescence, overnight; active compounds read low; cells stimulated with P. aeruginosa culture filtrate; 0.36% of 360,000 active; activity change (cytotoxicity), % at 5 µM;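 active = corrected activity change at or below -50% at 5 µM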
CF NFkB inh: inhibitors of PAF-induced NF-kB signaling, primary screen, cell-based, GFP fluorescence, uHTS; KKLEB NF-kB-GFP reporter, GFP fluorescence overnight; inhibition, % at 5 µM; 0.86% of 360,000 active;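 active = at least 50% inhibition at 5 µM, scaled per plate between neutral and stimulator controls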;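 note: PAF is a Pseudomonas aeruginosa culture filtrate used as stimulus; plate controls were PAF-stimulated DMSO wells for no effect and unstimulated DMSO wells for full effect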
Mdm2 MdmX conf: retested Mdm2-MdmX interaction blockers, confirmation, cell-based, luminescence, single concentration, set 2 | shares compounds with HIF-2a inh | SaOS-2 split-luciferase Mdm2/MdmX complementation | inhibition, % at 8 µM | 99% of 740 active | AID 504601, 2011;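 active = mean inhibition of the luminescence signal across two replicates at or above 26 percent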
Target sequence (O15151 whole entry, looked up): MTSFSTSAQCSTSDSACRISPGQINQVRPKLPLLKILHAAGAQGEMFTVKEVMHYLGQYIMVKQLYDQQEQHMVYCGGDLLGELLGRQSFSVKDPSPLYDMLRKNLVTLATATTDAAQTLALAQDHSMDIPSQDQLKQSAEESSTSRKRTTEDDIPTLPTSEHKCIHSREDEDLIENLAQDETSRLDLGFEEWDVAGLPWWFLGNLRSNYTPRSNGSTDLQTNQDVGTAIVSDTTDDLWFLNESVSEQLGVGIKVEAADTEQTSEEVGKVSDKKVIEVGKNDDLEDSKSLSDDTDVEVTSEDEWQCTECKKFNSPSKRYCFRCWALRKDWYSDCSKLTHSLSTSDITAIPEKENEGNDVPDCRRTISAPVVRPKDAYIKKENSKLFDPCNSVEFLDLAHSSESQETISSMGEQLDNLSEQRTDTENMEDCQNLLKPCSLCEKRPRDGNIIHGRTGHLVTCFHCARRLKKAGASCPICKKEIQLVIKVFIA
Target sequence (Q00987 whole entry, looked up): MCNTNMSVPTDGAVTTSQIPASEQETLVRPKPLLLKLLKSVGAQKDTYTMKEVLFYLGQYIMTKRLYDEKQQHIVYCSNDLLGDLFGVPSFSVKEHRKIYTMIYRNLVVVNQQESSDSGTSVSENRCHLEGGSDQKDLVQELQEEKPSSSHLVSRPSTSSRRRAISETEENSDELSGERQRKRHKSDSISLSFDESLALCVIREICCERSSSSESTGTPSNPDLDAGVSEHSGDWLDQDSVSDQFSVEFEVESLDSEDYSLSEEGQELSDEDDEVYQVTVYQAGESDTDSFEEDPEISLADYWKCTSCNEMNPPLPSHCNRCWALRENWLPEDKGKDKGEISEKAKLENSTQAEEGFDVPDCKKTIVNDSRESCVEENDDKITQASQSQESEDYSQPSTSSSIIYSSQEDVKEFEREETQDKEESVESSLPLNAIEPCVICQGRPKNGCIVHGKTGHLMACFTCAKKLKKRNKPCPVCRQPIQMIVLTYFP
HIF-2a inh conf: HIF-2a reporter inhibitor retest, confirmation, luminescence, 786-0 RCC cells | inhibition, % at 18.8 µM | 56% of 1,800 active | HIF-2a luciferase reporter luminescence, overnight | shares compounds with HIF-2a inh;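 active = mean inhibition across four replicates of at least 40 percent at the single tested concentration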
HIF-1a counter: HIF-1a luciferase reporter signal reduction – MiaPaCa-2 cells, single concentration, counter-screen for HIF-2a inhibitor project, confirmation. shares compounds with HIF-2a inh. MiaPaCa-2 HIF-1a luciferase reporter, desferoxamine, overnight. inhibition, % at 18.8 µM. 72% of 1,800 active. AID 651589, 2012;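 active = mean inhibition of the reporter signal across four replicates at the single tested dose of 50% or more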
* hit, by the source's call; ? = inconclusive; nt = no result given. Most compounds without a hit are left out; they make up all but 2.3% or so of the library.

SMILES	hiPSC survival	HIF-2a inh	LGR2 antag	TWEAK Fn14 block	KKLEB tox	CF NFkB inh	HIF-2a inh conf	HIF-1a counter	others
C[C@H](CO)N1C[C@H](C)[C@H](CN(C)CC2CCOCC2)Oc2cc(C#CC3CC3)ccc2S1(=O)=O	nt	nt	4	nt	nt	nt	nt	nt
Cc1ccc(S(=O)(=O)Nc2ccc3c(c2)C(=O)N([C@H](C)CO)C[C@H](C)[C@H](CN(C)C(=O)Nc2ccccc2)O3)cc1	nt	nt	-4	nt	nt	nt	nt	nt
Cc1cc(C)c2sc(NNC(=O)c3ccc(S(=O)(=O)N4CCc5ccccc5C4)cc3)nc2c1	0	4	nt	16	-12	12	nt	nt	Mdm2 MdmX conf=87*
O=C(C=C=Nc1ccccc1)C(=O)N=C=Cc1ccccc1	0	75*	21	86*	-20	92*	53*	101*
CCC(Oc1ccccc1)C(=O)Nc1ccc(S(=O)(=O)Nc2ncccn2)cc1 (stereo not drawn)	0	5	1	-1	-3	12	nt	nt
Cc1oc(-c2cccc(Cl)c2)nc1CN1CCC(C(=O)NCCCN2CC(C)CC(C)C2)CC1 (stereo not drawn)	-1	1	nt	-51	-3	-6	nt	nt	Mdm2 MdmX conf=103*
Cc1ccc(/C=C/C(O)=C2/C(=O)N(C)C3(C)CC2c2ccccc2O3)cc1 (stereo not drawn)	-2	83*	nt	51*	-3	15	37	97*
CCCCN(CC)Cc1ccc(CNC(=S)Nc2ccc(C)cc2Cl)o1	-1	84*	2	74*	-8	3	60*	60*
C[C@@H]1CN([C@@H](C)CO)C(=O)c2cc(NC(=O)CCC(F)(F)F)ccc2O[C@H]1CN(C)C(=O)Nc1ccc(C(F)(F)F)cc1	nt	nt	0	nt	nt	nt	nt	nt
CCCC(=O)N1CC2(CN(S(=O)(=O)CC)C2)c2c(n(C)c3cc(OC)ccc23)[C@H]1CO	nt	nt	-17	nt	nt	nt	nt	nt
O=C(CCl)N=c1sccn1Cc1ccc(Cl)cc1Cl	0	17	nt	55*	-85*	90*	nt	nt	Mdm2 MdmX conf=103*
CN(C)/C=C/c1c([N+](=O)[O-])c2ccc(O)cc2n1-c1ccccc1	0	28	23	48	-3	84*	nt	nt	Mdm2 MdmX conf=90*
C[C@@H]1CCCCO[C@H](CN(C)CC2CCCCC2)[C@@H](C)CN([C@H](C)CO)C(=O)c2cc(NC(=O)CCCCCC(=O)Nc3ccccc3N)ccc2O1	nt	nt	8	nt	nt	nt	nt	nt
O=C(C[C@@H]1CC[C@H]2[C@@H](COC[C@H](O)CN2Cc2ccc(F)cc2)O1)NCc1ccccc1Cl	nt	nt	-7	nt	nt	nt	nt	nt
CC(C)(C)NCC(O)CON=C1c2ccccc2-c2ccccc21 (stereo not drawn)	0	25	7	-8	-1	-23	nt	nt
CO[C@@H](CN(C)Cc1nccs1)[C@@H](C)CN([C@@H](C)CO)S(=O)(=O)c1ccc(C)cc1	nt	nt	2	nt	nt	nt	nt	nt
COc1ccc(CNC(=O)CSc2nnc3c(n2)[nH]c2ccc(F)cc23)cc1	0	-8	-6	13	-10	6	nt	nt
COCC(=O)Nc1ccc2c(c1)C(=O)N(C)[C@H]1CC[C@@H](CC(=O)NCC3CC3)O[C@H]1CO2	nt	nt	17	nt	nt	nt	nt	nt
O=[N+]([O-])c1nn(-c2ccc3c(c2)OCCO3)n(O)c1=Nc1ccccc1	-1	82*	22	104*	28	-18	90*	100*	Mdm2 MdmX conf=95*
Cc1ccc(-c2csc3ncnc(Sc4nnc(CN5CCCCCC5=O)o4)c23)cc1	-4	94*	nt	85*	9	93*	100*	104*
O=C(NC(NC(=S)Nc1ccccc1)C(Cl)(Cl)Cl)c1cccc(Cl)c1 (stereo not drawn)	-2	47*	49	75*	-9	19	39	102*
Cc1ccc(S(=O)(=O)N2CCN(c3ccnc4cc(Cl)ccc34)CC2)cc1C	-2	22	-2	10	-26	19	nt	nt
Cc1cccc([C@@H]2[C@@H]3C(=O)N(Cc4ccccc4)C(=O)[C@@H]3[C@]3(Cc4ccc(Cl)cc4)C(=O)N(c4ccc(Br)cc4)C(=O)N23)c1	-2	6	nt	15	-12	5	nt	nt	Mdm2 MdmX conf=102*
CCOc1ccc(CCN2C(=O)C(=O)N([C@@H](Cc3ccccc3)CN3CCC[C@H]3CN3C(=O)C(=O)NC[C@@H]3Cc3ccccc3)C[C@@H]2CC(C)C)cc1	0	48*	22	12	nt	nt	5	103*
NC(=O)CC(NC(=O)c1ccccc1)c1ccc(NCCc2ccc(Cl)cc2)c([N+](=O)[O-])c1 (stereo not drawn)	3	50*	10	-1	-14	2	-3	33
SMILES	hiPSC survival	HIF-2a inh	LGR2 antag	TWEAK Fn14 block	KKLEB tox	CF NFkB inh	HIF-2a inh conf	HIF-1a counter	others
Cn1nnnc1Sc1ncnc2scc(-c3cccc4c3sc3ccccc34)c12	-2	62*	32	25	-44	24	28	102*
CCCC(=O)NC(c1ccccc1OC)c1ccc2cccnc2c1O (stereo not drawn)	1	25	nt	20	0	6	nt	nt	Mdm2 MdmX conf=87*
CO[C@H]1CC[C@H]2CCN(C)C(=O)[C@H](C)CN(C)C(=O)c3cccc(C#N)c3OC[C@H]1O2	nt	nt	2	nt	nt	nt	nt	nt
FCCCOc1ccc(-c2nccc(-c3ccccn3)n2)cc1	0	-215	-46	-40	7	-26	nt	nt
CCOc1ccc(N=C(NN)c2ccc3ccccc3n2)cc1	0	49*	?	94*	-5	8	45*	66*
Cc1noc(C)c1NC(=O)N(C)C[C@@H]1OCCCC[C@H](C)Oc2ccc(NC(=O)Nc3ccc(F)cc3)cc2C(=O)N([C@@H](C)CO)C[C@@H]1C	nt	nt	-4	nt	nt	nt	nt	nt
Cc1ccc(C(C)C)c(OCc2ccc(-c3nnco3)cc2)c1	0	69*	-58	7	2	15	71*	-45
CC(C)(C)c1ccc(-c2cc(N)n[nH]2)cc1	0	87*	nt	47	2	3	95*	74*
CO[C@@H]1CN(C)C(=O)c2ccc(NS(=O)(=O)C3CCCCC3)cc2OC[C@@H](C)NC[C@@H]1C	nt	nt	-10	nt	nt	nt	nt	nt
COc1ccc2c(c1)C1(Nc3ccccc3-c3nc4ccccc4n31)C(=O)N2C (stereo not drawn)	6	14	nt	9	3	-2	nt	nt	Mdm2 MdmX conf=94*

Screens (PubChem BioAssay)
